# Inconclusive results are not listed. Activity calls are given as the source filed them. Calls come from the whole dose curve; as a rule, active = well fitted activation curve with a large enough effect in the repeat runs; inconclusive = weak or mixed curves; inactive = no such curve, though single readings can be large or run the other way.
# Assay: qHTS assay for small molecules that induce genotoxicity in human embryonic kidney cells expressing luciferase-tagged ATAD5 (AID 651632); note: nearly all actives have a fitted effect of over 15% in size
# Settings: HEK293T ATAD5-luciferase induction, 16 h; series mostly up to 83.3 µM
# From the text: U.S. Tox21 Program National Center for Advancing Translational Sciences [NCATS] NIH Chemical Genomics Center [NCGC] U.S. Environmental Protection Agency [EPA] National Institutes of Environmental Health Sciences [NIEHS] National Toxicology Program [NTP] U.S. Food and Drug Administration [FDA] Tox21 Assay Overview: As cancer cells divide rapidly and during every cell division they need to duplicate their genome by DNA replication. The failure to do so results in the cancer cell death. Based on this concept, many chemotherapeutic agents were developed but have limitations such as low efficacy and severe side effects etc. A new cell based assay was developed to find the compounds that effectively block DNA replication either by directly damaging DNA or by inhibiting other cellular mechanisms. Enhanced Level of Genome Instability Gene 1 (ELG1; human ATAD5) protein levels increase in response to various types of DNA damage. Using a luciferase reporter-gene tagged with ATAD5, a cell-based assay [developed by Kyungjae Myung, NHGRI, NIH] was used to measure the induction of ATAD5 in human embryonic kidney cells (HEK293T). So, increase in luciferase activity can be used to identify the compounds that cause genetic stress.
# Tox21 Assay Protocol Summary: For genotoxicity screening, 2,000 cells in 5 uL/well were dispensed into white, solid-bottom 1536-well plates using a Multidrop Combi (Thermo Scientific) dispenser. Following transfer of 23 nL compound or DMSO vehicle by a pin tool, the plates were incubated 16 hr at 37C and 5% CO2. 5 ul Amplite (AAT Bioquest, Inc.) was then added to each plate and following 30 min incubation at room temperature, luciferase activity was quantified on a ViewLux CCD-based plate reader.
row,Compound,outcome
1,CCN(CCC#N)c1ccccc1,inactive
2,CC(=O)OC(C(=O)c1ccccc1)c1ccccc1 (stereo not given),inactive
3,Nc1cc(C(=O)O)ccc1Cl,inactive
4,CCS(=O)(=O)CCn1c([N+](=O)[O-])cnc1C,inactive
5,NC(=O)C1(N2CCCCC2)CCN(CCCC(=O)c2ccc(F)cc2)CC1,inactive
6,C=COCCOCCOC=C,inactive
7,Cc1cccc(NC(=S)N(C)C)c1,inactive
8,Cc1ccccc1OCC1CO1 (stereo not given),inactive
9,O=CN1CCOCC1,inactive
10,C[N+](C)(C)CC(O)CCl (stereo not given),inactive
11,C[C@H](CCC(=O)O)[C@H]1CC[C@H]2[C@@H]3[C@H](O)C[C@@H]4C[C@H](O)CC[C@]4(C)[C@H]3C[C@H](O)[C@]12C,inactive
12,CC(Cl)COP(=O)(OCC(C)Cl)OCC(C)Cl (stereo not given),inactive
13,CCCCC(=O)N(C)C,inactive
14,CC(=O)Nc1ncc([N+](=O)[O-])s1,inactive
15,CCCCC(C)C(=O)O (stereo not given),inactive
16,COc1ccc(OC)c(NC(=O)CC(C)=O)c1,inactive
17,Nc1cc(S(=O)(=O)O)ccc1S(=O)(=O)O,inactive
18,O=C(CN1CCN(Cc2ccc3c(c2)OCO3)CC1)N1c2ccccc2Sc2ccccc21,inactive
19,CO/N=C(/C(=O)N[C@@H]1C(=O)N2C(C(=O)O)=C(Cn3nnc(C)n3)CS[C@H]12)c1csc(N)n1,inactive
20,F[Si-2](F)(F)(F)(F)F,inactive

row,Compound,outcome
1,CC(=O)N(CC(O)CO)c1c(I)c(C(=O)NCC(O)CO)c(I)c(C(=O)NCC(O)CO)c1I (stereo not given),inactive
2,COc1ccc(/C=N/NC(=O)c2ccncc2)cc1OC,inactive
3,FC(F)(F)/C(=N\OCC1OCCO1)c1ccc(Cl)cc1,inactive
4,NS(=O)(=O)c1ccc(Cl)c(S(N)(=O)=O)c1,inactive
5,CC(=O)OCC(=O)[C@@]1(O)[C@H](OC(C)=O)C[C@H]2[C@@H]3CCC4=CC(=O)C=C[C@]4(C)[C@@]3(F)[C@@H](O)C[C@@]21C,inactive
6,Cc1nc(C)nc(N2C[C@@H](C)N(c3ccnc([C@@H](C)O)n3)[C@@H](C)C2)n1,inactive
7,C=CCOCC(CO)(COCC=C)COCC=C,inactive
8,CCCCC/C=C/CC(=O)OC,inactive
9,CCOC(=O)C(C)(C)C,inactive
10,COc1cccc2sc(N)nc12,inactive
11,O=S(=O)(O)CCO,inactive
12,CC(C)CCCCCCOC(=O)C1CCCCC1C(=O)OCCCCCCC(C)C (stereo not given),inactive
13,CC(C)CCO,inactive
14,O=C(O)c1ccccc1C(=O)Nc1ccc(S(=O)(=O)Nc2nccs2)cc1,inactive
15,CCCCCCCCOC(C)=O,inactive
16,O=S1(=O)CCCC1,inactive
17,C1=C\CC/C=C\CC/1,inactive
18,C=C[Si](C)(C)O[Si](C)(C)C=C,inactive
19,CCCCOC(=O)[C@@H](C)Oc1ccc(Oc2ccc(C(F)(F)F)cn2)cc1,inactive
20,Cc1ncc([N+](=O)[O-])n1CC(O)CCl (stereo not given),inactive

# Reference: PubChem BioAssay (Tox21)
